The nature of experiment [1]: kinase inhibitors against Plasmodium liver-stage infection, cell-based, known kinase inhibitor set, luminescence, hepatoma host viability (AID 624392).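 Further: infected cells incubated roughly two days before readout.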 The following applies: Plasmodium liver stage in hepatoma cells, luciferase luminescence, concentration not given here; liver cell % of control: measured here: host liver cell viability; parasite % of control: stronger effect = lower value.

Experiment [2] in a line: modulators of glucocorticoid suppression of NF-kB, cell-based, luciferase, IL-1B stimulus, dexamethasone (AID 624486).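 On percent of negative control (+Dex): 100% = mean signal of vehicle control wells on the plate.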 The conditions noted are these: NF-kB luciferase reporter, IL-1B + dexamethasone, luminescence; percent of negative control (+Dex): actives lie on both sides, concentration not given here; z-score: measured here: IL-1B alone, no Dex. Background: A reporter such as luciferase makes a cellular process visible.

The target of experiment [3] is Cellular tumor antigen p53 (Homo sapiens) (UniProt P04637). The experiment in a line: kinase inhibitors altering GFP-p53 stability in HPV16-positive cells, imaging, known kinase inhibitor set, EGFP/DsRed ratio (AID 1053116).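 Further: cells exposed to compounds for 24 h at 37 °C before reading.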 The conditions noted are these: stronger effect = higher value; EGFP object count: measured here: GFP-p53 positive objects count.
Cellular tumor antigen p53 (Homo sapiens), sequence (P04637 whole entry, looked up): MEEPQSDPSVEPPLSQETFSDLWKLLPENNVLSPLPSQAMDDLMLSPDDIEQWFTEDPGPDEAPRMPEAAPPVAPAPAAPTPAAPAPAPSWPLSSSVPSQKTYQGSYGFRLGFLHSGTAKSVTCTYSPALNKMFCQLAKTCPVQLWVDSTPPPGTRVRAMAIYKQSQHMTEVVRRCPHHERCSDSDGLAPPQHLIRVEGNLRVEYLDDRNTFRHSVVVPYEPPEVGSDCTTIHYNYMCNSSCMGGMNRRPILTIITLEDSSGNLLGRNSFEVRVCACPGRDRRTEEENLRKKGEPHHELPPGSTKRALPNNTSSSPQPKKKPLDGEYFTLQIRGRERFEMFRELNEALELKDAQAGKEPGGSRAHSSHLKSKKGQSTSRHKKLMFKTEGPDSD
Experiment [4] is described as follows: IRF3 reporter activation in THP-1 macrophages, cell-based, PMA-stimulated THP-1, luminescence (AID 1053176). The conditions noted are these: PMA-differentiated THP-1, IRF3 reporter luminescence; stronger effect = higher value.

Activity calls are given as the source filed them. How the calls were made is not given here.

Turning to `Cn1cc(C2=C(c3cccnc3)C(=O)NC2=O)c2ccccc21`, in experiment [1], the liver cell % of control was found to be 312% and the parasite % of control is 2% (active). Besides, in experiment [2], the percent of negative control (+Dex) was 110% (inactive) and the z-score is -1.34. For the same compound, in experiment [3], the EGFP object count was 8.5 and the EGFP/DsRed ratio is 0.135 (inactive). Further, the fraction signal in experiment [4] is -0.005 (inactive).

Turning to `Nc1c(C(=O)c2cccc(CCCN3CCOCC3)c2)cnn1-c1ccc(F)cc1`, in experiment [1], the liver cell % of control amounted to 97.8% and the parasite % of control is 48.1% (inactive). For the same compound, in experiment [2], the percent of negative control (+Dex) is 109% (inactive) and the z-score turned out to be 1.09. In addition, in experiment [3], the EGFP object count is 6 and the EGFP/DsRed ratio was 0.339 (inactive). The fraction signal in experiment [4] is -0.005 (inactive).

On to `Cn1cc(C2=C(c3c4n(c5ccccc35)CCC(CN)CC4)C(=O)NC2=O)c2ccccc21` (configuration not stated), for which, in experiment [1], the liver cell % of control came out at 127% and the parasite % of control was 42.3% (inactive). In addition, in experiment [2], the percent of negative control (+Dex) was 94% (inactive) and the z-score was -0.165. Moreover, in experiment [3], the EGFP object count stood at 30.5 and the EGFP/DsRed ratio is 0.0801 (inactive). Moreover, the fraction signal in experiment [4] is -0.003 (inactive).

Regarding `O=C1NC(=NCCc2cccc(F)c2)SC1=Cc1ccc2ncccc2c1`, in experiment [1], the liver cell % of control came out at 113% and the parasite % of control is 54% (inactive). In addition, in experiment [2], the percent of negative control (+Dex) is 85.5% (inactive) and the z-score is -0.65. Moreover, in experiment [3], the EGFP object count was determined as 5.5 and the EGFP/DsRed ratio is 0.176 (inactive). The fraction signal in experiment [4] is -0.018 (inactive).

For the compound `NC1=NC(=O)C(=Cc2ccc3ncccc3c2)S1`, in experiment [1], the liver cell % of control was 101% and the parasite % of control is 50.6% (inactive). In experiment [2], the percent of negative control (+Dex) is 100% (inactive) and the z-score is 0.495. Also, in experiment [3], the EGFP object count amounted to 4 and the EGFP/DsRed ratio was 0.204 (inactive). Moreover, the fraction signal in experiment [4] was -0.007 (inactive).

`COc1ccc(C2=C(c3cn(C)c4ccccc34)C(=O)NC2=O)cc1OC`: in experiment [1], the liver cell % of control was 215% and the parasite % of control is 12.7% (inactive). Also, in experiment [2], the percent of negative control (+Dex) is 100% (inactive) and the z-score was -0.425. Also, in experiment [3], the EGFP object count was found to be 13 and the EGFP/DsRed ratio is 0.28 (inactive). Also, the fraction signal in experiment [4] was -0.003 (inactive).

For `O=C1NC(=O)C(c2c[nH]c3ccccc23)C1c1c[nH]c2ccccc12` (configuration not stated), in experiment [1], the liver cell % of control was found to be 102% and the parasite % of control was 41.2% (inactive). Besides, in experiment [2], the percent of negative control (+Dex) is 100% (inactive) and the z-score worked out at 0.125. Further, in experiment [3], the EGFP object count worked out at 2.5 and the EGFP/DsRed ratio is 0.0298 (inactive). Moreover, the fraction signal in experiment [4] is -0.0005 (inactive).

`Nc1c(C(=O)c2ccccc2)cnn1-c1ccc(F)cc1`: in experiment [1], the liver cell % of control was found to be 97.1% and the parasite % of control is 76.7% (inactive). In experiment [2], the percent of negative control (+Dex) was 152% (active) and the z-score was found to be 5.57. In experiment [3], the EGFP object count was determined as 5 and the EGFP/DsRed ratio is 0.17 (inactive). For the same compound, the fraction signal in experiment [4] is -0.0025 (inactive).

In the case of `CC(C)(O)Cn1c(=O)c(Oc2ccc(F)cc2F)cc2cnc(NC3CCOCC3)nc21`, in experiment [1], the liver cell % of control stood at 105% and the parasite % of control is 58.9% (inactive). For the same compound, in experiment [2], the percent of negative control (+Dex) was 86% (inactive) and the z-score is -0.37. Further, in experiment [3], the EGFP object count was found to be 4 and the EGFP/DsRed ratio is 0.0773 (inactive). In addition, the fraction signal in experiment [4] was -0.0135 (inactive).

For `Cn1cc(C2=C(Oc3ccccc3)C(=O)NC2=O)c2ccccc21`, in experiment [1], the liver cell % of control was determined as 109% and the parasite % of control is 43% (inactive). Besides, in experiment [2], the percent of negative control (+Dex) is 102% (inactive) and the z-score came to 0.18. Further, in experiment [3], the EGFP object count stood at 41 and the EGFP/DsRed ratio is 0.339 (inactive). In experiment [4], the fraction signal is -0.0005 (inactive).

`Cc1ccccc1C1=C(c2cn(C)c3ccccc23)C(=O)NC1=O`: in experiment [1], the liver cell % of control amounted to 136% and the parasite % of control is 37% (inactive). Also, in experiment [2], the percent of negative control (+Dex) is 96% (inactive) and the z-score was -1.4. In addition, in experiment [3], the EGFP object count was 22 and the EGFP/DsRed ratio was 0.4 (inactive). For the same compound, the fraction signal in experiment [4] is 0.0035 (inactive).

In the case of `COc1ccc(OC)c(C2=C(c3cn(C)c4ccccc34)C(=O)NC2=O)c1`, in experiment [1], the liver cell % of control worked out at 105% and the parasite % of control is 22.1% (inactive). Further, in experiment [2], the percent of negative control (+Dex) was 99% (inactive) and the z-score is -0.03. In experiment [3], the EGFP object count was 15 and the EGFP/DsRed ratio is 0.328 (inactive). Moreover, the fraction signal in experiment [4] was -0.003 (inactive).

Turning to `Cn1c(-c2ccncc2)c(-c2ccc(F)cc2)c2ncccc21`, in experiment [1], the liver cell % of control came out at 100% and the parasite % of control is 44.7% (inactive). Further, in experiment [2], the percent of negative control (+Dex) was 104% (inactive) and the z-score came out at 1.04. Further, in experiment [3], the EGFP object count was 3 and the EGFP/DsRed ratio is 0.0799 (inactive). Also, in experiment [4], the fraction signal is -0.0005 (inactive).

With `CC(=O)NC(Cc1ccc(OP(=O)(O)O)cc1)C(=O)NC1CCC(=O)N2CCCC(C(=O)NCc3ccc(O)cc3)N2C1=O` (configuration not stated), in experiment [1], the liver cell % of control was 107% and the parasite % of control is 44.4% (inactive). Moreover, in experiment [2], the percent of negative control (+Dex) is 94.5% (inactive) and the z-score was 0.215. In addition, in experiment [3], the EGFP object count was 6 and the EGFP/DsRed ratio was 0.202 (inactive). For the same compound, in experiment [4], the fraction signal is -0.007 (inactive).

Turning to `Nc1c(C(=O)c2cccc(-c3ccc[n+]([O-])c3)c2)cnn1-c1ccc(F)cc1F`, in experiment [1], the liver cell % of control amounted to 105% and the parasite % of control is 45.9% (inactive). Also, in experiment [2], the percent of negative control (+Dex) was 101% (inactive) and the z-score amounted to 0.065. Also, in experiment [3], the EGFP object count was found to be 3.5 and the EGFP/DsRed ratio is 0.063 (inactive). Moreover, the fraction signal in experiment [4] was -0.0155 (inactive).

As to `COc1ccc(F)cc1C(=O)c1cnc(NC2CCN(S(C)(=O)=O)CC2)nc1N`, in experiment [1], the liver cell % of control is 97.2% and the parasite % of control was 587% (inactive). In experiment [2], the percent of negative control (+Dex) is 96.5% (inactive) and the z-score was -0.18. In addition, in experiment [3], the EGFP object count turned out to be 4.5 and the EGFP/DsRed ratio is 0.0651 (inactive). For the same compound, in experiment [4], the fraction signal was -0.009 (inactive).

Take `O=c1[nH]c2nc(NC3CCOCC3)ncc2cc1Oc1ccc(F)cc1F`: in experiment [1], the liver cell % of control was found to be 94.5% and the parasite % of control is 56.1% (inactive). Also, in experiment [2], the percent of negative control (+Dex) is 104% (inactive) and the z-score came to 0.61. In addition, in experiment [3], the EGFP object count is 2 and the EGFP/DsRed ratio was 0.08 (inactive). The fraction signal in experiment [4] is -0.003 (inactive).

Take `COc1ccccc1CN=C1NC(=O)C(=Cc2ccc3ncccc3c2)S1`: in experiment [1], the liver cell % of control came to 98.9% and the parasite % of control was 28.1% (inactive). Also, in experiment [2], the percent of negative control (+Dex) was 91.5% (inactive) and the z-score is -0.71. In addition, in experiment [3], the EGFP object count worked out at 4.5 and the EGFP/DsRed ratio is 0.187 (inactive). In experiment [4], the fraction signal is -0.0025 (inactive).

Turning to `O=C1NC(=NCCc2cccs2)SC1=Cc1ccc2ncccc2c1`, in experiment [1], the liver cell % of control worked out at 118% and the parasite % of control was 40.6% (inactive). For the same compound, in experiment [2], the percent of negative control (+Dex) was 96% (inactive) and the z-score was -0.36. In experiment [3], the EGFP object count came out at 4.5 and the EGFP/DsRed ratio is 0.079 (inactive). In addition, the fraction signal in experiment [4] is -0.003 (inactive).

`Fc1ccc(-c2c(-c3ccncc3)[nH]c3nccnc23)cc1`: in experiment [1], the liver cell % of control came to 183% and the parasite % of control was 30.2% (inactive). In experiment [2], the percent of negative control (+Dex) is 110% (inactive) and the z-score was -0.915. Also, in experiment [3], the EGFP object count was determined as 4 and the EGFP/DsRed ratio is 0.101 (inactive). Besides, the fraction signal in experiment [4] was -0.02 (inactive).

`CCn1c(=O)c(Oc2ccc(F)cc2F)cc2cnc(NC3CCOCC3)nc21`: in experiment [1], the liver cell % of control was found to be 103% and the parasite % of control is 55.7% (inactive). Also, in experiment [2], the percent of negative control (+Dex) was 85.5% (inactive) and the z-score was -0.82. In experiment [3], the EGFP object count is 3.5 and the EGFP/DsRed ratio was 0.0988 (inactive). In addition, in experiment [4], the fraction signal was -0.005 (inactive).

The record behind these values is PubChem BioAssay.
